IL-1B inflam inh = blocks inflammasome-driven IL-1 beta release; activity change, % at 57.5 µM; AID 743279; 360,000 compounds, 4.7% hits; THP-1 LPS/ATP IL-1B secretion, AlphaLISA, 16 h; stronger effect = lower value; in the data active = activity change below about -50%; inconclusive = mostly about -30% to -49%
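THP-1 cells pretreated 1 hr with compounds (up to 57.5 uM final), then stimulated with LPS (250 ng/mL final) plus ATP (1.25 mM final); secreted IL-1B measured by AlphaLISA after 16 hr, decreased signal indicating inhibition.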
HepG2 tox = HepG2 cytotoxicity, counter-screen for TGF-b inhibitors. HepG2 CAGA-GFP viability, ATP luminescence, 18 h. Potency, µM (titrated, usually from 46.1 µM), actives largely listed as cytotoxic. 410,000 compounds, 0.76% hits. AID 588856
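CellTiter-Glo luminescence gave cytotoxicity after 18 hours at 37 degrees C. The cells were HepG2 CAGA-GFP in 1% FBS DMEM, stimulated with 500 pg/mL TGF-beta after compound addition. %Activity was normalised to no-cell wells (complete cell-killing) and DMSO (no toxicity), and curves were fitted and classified.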
HT1080NT lethal = kills 2HG-producing HT-1080-NT fibrosarcoma cells; HT-1080-NT fibrosarcoma viability, CellTiter-Glo ATP luminescence, 48 h; 360,000 compounds, 1.6% hits; Potency, µM (highest dose often 46.1 µM), usual class: cytotoxic; AID 686970;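 note: NT is the 2HG producing partner of a matched IDH1 knockdown line; nearly all actives have a fitted effect of over 55% in size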
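Toxicity toward the 2HG-producing NT line was scored as %Activity, normalised to DMSO and no-cell wells, from CellTiter-Glo luminescence after 48 hours' treatment.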
Giardia kill = Giardia lamblia killing; Giardia lamblia trophozoite viability; activity change, % at 7.66 µM, hits read low; 340,000 compounds, 0.15% hits; in the data active = activity change below about -80%; inconclusive = between about -30% and that limit;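 note: parasites exposed to compound for two days anaerobically before the ATP read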
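Killing of trophozoites was scored by loss of ATP luminescence after a 48 hrs anaerobic exposure to compounds at 37 deg C, using 100 cells per well.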
TGFb inhibitor = blocks TGF-b signaling | HepG2 CAGA-GFP TGF-b/SMAD3 reporter, GFP fluorescence, 18 h; TGF-beta stimulated, 500 pg/mL final | AID 588855 | 410,000 compounds, 1.2% hits | Potency, µM (titrated, usually from 46.1 µM), hits mostly inhibitors; note: nearly all actives have a fitted effect of over 65% in size
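HEPG2 CAGA-GFP, 1000 cells/well; 2 h settle, 37 C; cpd via pin tool; TGF-b 500 pg/mL final; 18 h, 37 C; GFP imaging ex488/em500-530; %Activity normalised to -TGF-b and +DMSO controls; CRC fit, curve class.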
HT1080 IDH1KD tx = HT-1080 IDH1 knockdown cell toxicity (counter line). HT-1080 IDH1 knockdown viability, ATP luminescence, 48 h. Potency, µM (top dose mostly 46.1 µM), usual class: cytotoxic. 360,000 compounds, 2% hits. AID 686971
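Luminescent ATP read-out (CellTiter-Glo, 10 min at room temperature) after 48 h compound exposure at 37 °C gave viability of IDH1-knockdown HT-1080 cells. Activity was normalised to DMSO and cell-free wells, then fitted as concentration-response curves.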
Of the large screens only hits and unclear results are named; the others gave an inactive call; ! = not confirmed by another sample. Shown are actives, neighbours in structure and some others; about 6.5% of the full set was active somewhere. Unless noted, calls come from the whole dose curve; as a rule, active = well fitted curve in the direction sought with a large enough effect; inconclusive = small, poorly fitted or top-dose-only effect, or another doubt; inactive = no such curve, though single readings can be large; an effect the other way counts as inactive or inconclusive.

O=S(Cc1ccc(Cl)cc1)CC(O)(c1ccccc1)c1ccccc1 (configuration not stated)	none
O=C(Nc1ccccc1)N1CCN(c2ccc(C(F)(F)F)cn2)CC1	IL-1B inflam inh inconclusive
O=C(Nc1nc(-c2cccs2)c(-c2ccccc2)s1)c1ccco1	IL-1B inflam inh -54
CNCCCC12CCC(c3ccccc31)c1ccccc12	IL-1B inflam inh -56!, HT1080NT lethal 18µM, HT1080 IDH1KD tx inconclusive
Fc1ccc2[nH]c3c(NCc4ccccc4)ncnc3c2c1	IL-1B inflam inh -86, HT1080NT lethal inconclusive, TGFb inhibitor inconclusive, HT1080 IDH1KD tx inconclusive
CC(=O)c1ccc2c(c1)C1C=CCC1C(c1ccncc1)N2 (configuration not stated)	none
COc1ccc(S(=O)(=O)N2CCN(C(=O)C3CCC3)CC2)cc1	none
CCC(=O)Nc1cccc(C2=NOC3(C2)C[C@@H](C(N)=O)N(C(=O)COc2ccc(Cl)cc2)C3)c1 (some centres not stated)	none
Cc1ccc(NC(=O)Cc2nc(COC(=O)c3c(F)cccc3Cl)cs2)cc1	IL-1B inflam inh -59.0, HT1080NT lethal inconclusive, HT1080 IDH1KD tx inconclusive
COc1cc(C(O)P(=O)(OC(C)C)OC(C)C)cc(OC)c1OC (configuration not stated)	none
COCCCNC(=O)c1ccc(Cn2c(=O)c3ccccc3n(CC(=O)NCCc3ccc(OC)c(OC)c3)c2=O)cc1	none
O=C1c2ccccc2C(=O)c2c(NCCCN(CCO)CCO)cccc21	IL-1B inflam inh -103, HT1080NT lethal 21µM, TGFb inhibitor inconclusive, HT1080 IDH1KD tx inconclusive
O=C(Nc1ccc(Nc2ccccc2)cc1)c1c(F)c(F)c(F)c(F)c1F	IL-1B inflam inh -68, HT1080 IDH1KD tx inconclusive
CCN(CC)C(=O)CSc1nc2cc3c(cc2c(=O)n1CCCCCC(=O)NCc1ccc(OC)cc1)OCO3	IL-1B inflam inh -64.5
Cc1ccc(-c2[nH]ncc2/C=C(\C#N)C(=O)NC2CCCCC2)cc1	IL-1B inflam inh -59, HT1080NT lethal inconclusive, TGFb inhibitor inconclusive, HT1080 IDH1KD tx inconclusive
CCOC(=O)c1c(-c2cccs2)csc1NC(=O)CN1CC(C)OC(C)C1 (configuration not stated)	HepG2 tox 20µM, HT1080NT lethal inconclusive, TGFb inhibitor inconclusive, HT1080 IDH1KD tx inconclusive
CCSC1=NC(C)(C)C=C(/C=C/c2ccc(Cl)cc2Cl)N1	IL-1B inflam inh -93, HT1080NT lethal 16µM, TGFb inhibitor inconclusive, HT1080 IDH1KD tx inconclusive
Cc1ccc(C(=O)Nc2cc(Cl)ccc2-n2cncn2)s1	none
COc1ccc(C(=O)Cn2c(C)nc([N+](=O)[O-])c2Br)cc1	HT1080NT lethal inconclusive, TGFb inhibitor inconclusive, HT1080 IDH1KD tx inconclusive (no result: IL-1B inflam inh)
Nc1[nH]c(=O)nc2c1ncn2C1OC(CO)C(O)C1O (configuration not stated)	none (no result: IL-1B inflam inh, HT1080NT lethal, HT1080 IDH1KD tx)
C=CC[C@@H](Cc1ccc(F)cc1)C(=O)OC[C@@H]1CCCN1C(=O)[C@H](CC=C)CC(=O)N[C@H](CO)Cc1ccccc1	IL-1B inflam inh -69.7, TGFb inhibitor inconclusive
CCCN(CC(=O)Nc1ccccc1C)C(=O)c1ccc(-c2ccc([N+](=O)[O-])cc2)o1	none
CCOC(=O)c1cc2c(ccn2C)n1CC(=O)N(Cc1ccccc1)c1ccc(F)cc1	none
c1ccc2c(c1)OC(CCCN1CCCCC1)c1ccccc1S2 (configuration not stated)	IL-1B inflam inh inconclusive, HT1080NT lethal inconclusive, HT1080 IDH1KD tx inconclusive
CC1(C)Cc2c(C#N)c(N)sc(=S)c2CS1	HepG2 tox 3.5µM
Clc1ccccc1Nc1nc(-c2cccnc2)cs1	IL-1B inflam inh -87
Cc1cccc2nc(C(=O)Nc3cc(Cl)ccc3-n3cncn3)cn12	none
CC(C)C(NC(=O)c1ccccc1)C(=O)N1CCN(C/C=C/c2ccccc2)CC1 (configuration not stated)	none
Cc1ccc(OCCNC(=O)C(=O)NCc2ccco2)cc1	HT1080NT lethal inconclusive, HT1080 IDH1KD tx 4.1µM
CCOC(=O)c1c(-c2cccs2)csc1NC(C)=O	none

Screening results: PubChem, National Center for Advancing Translational Sciences (NCATS)
